# From PubChem BioAssay
# A number with no mark means an inactive call. How the calls were made is not given here.
# Target: Pantothenate synthetase (Mycobacterium tuberculosis (strain ATCC 25618 / H37Rv)) (UniProt P9WIL5)
# Assay: Recombinant Mtb pantothenate synthetase (PanC) inhibitors, coupled enzyme, confirmatory (AID 375);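 further: 0% = full reaction with vehicle and 100% = no enzyme background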
# Settings: coupled enzyme assay; at 10 µM, active compounds read high
# Chain of Pantothenate synthetase (Mycobacterium tuberculosis (strain ATCC 25618 / H37Rv)) (P9WIL5 whole entry, looked up): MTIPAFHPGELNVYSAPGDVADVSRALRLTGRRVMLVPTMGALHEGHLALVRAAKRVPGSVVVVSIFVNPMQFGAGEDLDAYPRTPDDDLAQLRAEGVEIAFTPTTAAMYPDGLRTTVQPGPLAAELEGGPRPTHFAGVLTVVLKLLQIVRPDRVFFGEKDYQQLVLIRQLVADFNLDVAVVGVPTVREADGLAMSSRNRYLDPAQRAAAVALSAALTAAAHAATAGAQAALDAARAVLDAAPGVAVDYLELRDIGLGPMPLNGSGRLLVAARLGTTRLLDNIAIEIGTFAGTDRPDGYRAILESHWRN
row,SMILES,inhibition [%]
1,COc1cc(C2c3c(n[nH]c3C)C(=O)N2c2ccc(C)cc2)ccc1O (centres undefined),0
2,CCCCCCCCCCCCCCCC(O)C(N)CO (centres undefined),0
3,Cc1oc2cc(O)ccc2c(=O)c1-c1cnn(-c2ccccc2)c1,5
4,COc1ccc(N(C)C(=O)CCS(=O)(=O)c2cccc3nonc23)cc1,1
5,O=C(NCCSc1c[nH]c2ccccc12)c1ccc(Br)o1,1
6,Cc1ccc(S(=O)(=O)NC(=O)NN2CCCCCC2)cc1,4
7,COC(=O)CCC(=O)Nc1cccc(Cl)c1,0
8,CN(C)CCOC(c1ccccc1)c1ccccc1,0
9,c1ccc2[nH]c(-c3cscn3)nc2c1,0
10,CCCC(=O)Nc1ccccc1-c1nnn(CC(=O)Nc2ccc(OC)cc2)n1,0
11,C=CCSc1nnc(NC(=O)c2ccc(S(=O)(=O)NCC3CCCO3)cc2)s1 (centres undefined),1
12,O=C(Cn1nnc(-c2ccccc2)n1)Nc1ccccc1N1CCOCC1,0
13,O=c1cc(COn2nnc3ccc(C(F)(F)F)cc32)nc2sccn12,0
14,Cn1nc(C(=O)Nc2cccc(C(F)(F)F)c2)ccc1=O,0
15,C=CC(O)(C#CCN(CC)CC)c1ccccc1 (centres undefined),3
16,Cc1[nH]nc2c1C(=O)CCC2,0
17,COc1cccc(-n2ccnc2SCC(=O)N2CCc3ccccc32)c1,0
18,Cc1ccc(-c2ccc(SCC(=O)Nc3nonc3C)nn2)cc1,3
19,COc1ccccc1N1CCN(C(=O)c2cc(C3CC3)on2)CC1,3
